In paper PMC11062922 (Nature Chemical Biology, 2023) one finds potency estimated from few doses data, which are given here for 24 molecules.

Like-named read-outs stand apart in the source and are kept apart here.

Holding throughout (parameters): species or system human, MV4-11 + K-562 + COLO205 + SK-N-BE2 + OVCAR-8
For one experiment, the system named is BRAF. To be noted: read-out: apparent Kd, n = 1.
A further experiment deals with CSNK1G1. The following applies: read-out: apparent Kd; compound concentrations:100 nM and 1000 nM (sheet 'Samples'); n = 1.
A further experiment relates to PIP4K2C. To be noted: read-out: apparent Kd; compound concentrations:100 nM and 1000 nM (sheet 'Samples'); n = 1.
For another experiment, the system named is PIK3C2A. The following applies: read-out: apparent Kd, n = 1.
The next experiment deals with STK26. To be noted: read-out: apparent Kd, n = 1.
The next experiment relates to DCTPP1. The following applies: read-out: apparent Kd; compound concentrations:100 nM and 1000 nM (sheet 'Samples'); n = 1.
For another experiment, the system named is NNT. To be noted: read-out: apparent Kd, n = 1.
Another experiment deals with MAP3K11. To be noted: read-out: apparent Kd, n = 1.
For another experiment, the system named is PRKAA2. The following applies: read-out: apparent Kd, n = 1.
For the next experiment, the system named is PAK4. To be noted: read-out: apparent Kd; compound concentrations:100 nM and 1000 nM (sheet 'Samples'); n = 1.
Another experiment relates to PRKAA1. The following applies: read-out: apparent Kd; compound concentrations:100 nM and 1000 nM (sheet 'Samples'); n = 1.
The test system of the next experiment is MAP4K2. The following applies: read-out: apparent Kd, n = 1.
The next experiment relates to STK4. To be noted: read-out: apparent Kd, compound concentrations: 100 nM and 1000 nM (sheet 'Samples'), n = 1.
For another experiment, the system named is PRKAG2. To be noted: read-out: apparent Kd, n = 1.
The next experiment concerns VDAC3. The following applies: read-out: apparent Kd, n = 1.
The next experiment concerns SLK. To be noted: read-out: apparent Kd; compound concentrations:100 nM and 1000 nM (sheet 'Samples'); n = 1.
For the next experiment, the system named is PIK3CA. To be noted: read-out: apparent Kd, n = 1.
For a further experiment, the system named is STRADA. To be noted: read-out: apparent Kd, n = 1.
For the next experiment, the system named is MARK4. To be noted: read-out: apparent Kd; compound concentrations:100 nM and 1000 nM (sheet 'Samples'); n = 1.
[1] abbreviates: compound concentrations:100 nM and 1000 nM (sheet 'Samples').

As to `CC(=O)N1CCN(c2ccc(Nc3nccc(-c4sc(C(C)C)nc4-c4cccc(NS(=O)(=O)c5ccccc5)c4)n3)cn2)CC1` [GSK1645872A], the potency estimated from few doses in the experiment on BRAF (compound concentrations: 100 nM and 1000 nM (sheet 'Samples'), CATDS: 3.03150696001999E-2) was 721 nM. Consider `CC(=O)c1c(-c2ccncc2)[nH]c(-c2ccncc2)c1C` [GW493036X], for which the potency estimated from few doses in the experiment with CSNK1G1 is 717 nM.

In the case of `N#Cc1cccc(Nc2nccc(-c3cnn4ncccc34)n2)c1` [GW778894X], the potency estimated from few doses in the experiment with PIP4K2C is 113 nM. As for `O=S(=O)(CCOCc1ccc(-c2ccc3ncnc(Nc4ccc(OCc5cccc(F)c5)c(Cl)c4)c3c2)o1)c1ccccc1` [GW615311X], the potency estimated from few doses was 2050 nM in the experiment with PIK3C2A (compound concentrations: 100 nM and 1000 nM (sheet 'Samples'), CATDS: 2.34385173398927E-2); 2340 nM with STK26 (compound concentrations: 100 nM and 1000 nM (sheet 'Samples'), CATDS: 2.23099896492461E-2).

Regarding `O=S(=O)(c1ccc(-c2ccnc3[nH]ccc23)cc1)N1CCCC1` [GSK846226A], the potency estimated from few doses in the experiment with DCTPP1 and in the experiment on NNT (setting [1]) was 2150 nM each time. Regarding `CC(C)c1nc(-c2ccc(F)c(NS(=O)(=O)c3c(F)cccc3F)c2)c(-c2ccnc(Nc3ccc(N4CCOCC4)nc3)n2)s1` [GSK1804250A], the potency estimated from few doses in the experiment on BRAF (setting [1]) was 939 nM. On to `CC(C)c1nc(-c2cccc(NS(=O)(=O)c3c(F)cccc3F)c2F)c(-c2ccnc(Nc3ccc(N4CCOCC4)nc3)n2)s1` [GSK2008607A], for which the potency estimated from few doses was 1670 nM in the experiment on BRAF (compound concentrations: 100 nM and 1000 nM (sheet 'Samples'), CATDS: 1.89965490605935E-2); 316 nM with MAP3K11 (compound concentrations: 100 nM and 1000 nM (sheet 'Samples'), CATDS: 3.6955578451965801E-2); 1250 nM in the experiment with PRKAA2 (compound concentrations: 100 nM and 1000 nM (sheet 'Samples'), CATDS: 2.0597012246937899E-2). On to `CC(C)c1nc(-c2cccc(NS(=O)(=O)c3c(F)cccc3F)c2)c(-c2ccnc(Nc3ccc(N4CCOCC4)nc3)n2)s1.Cl` [GSK1723980B], for which the potency estimated from few doses is 243 nM in the experiment on BRAF (compound concentrations: 100 nM and 1000 nM (sheet 'Samples'), CATDS: 2.6842704761094599E-2); 662 nM with MAP3K11 (compound concentrations: 100 nM and 1000 nM (sheet 'Samples'), CATDS: 1.8312802074437001E-2). For the molecule `Cl.Cn1c(=O)c(Cc2ccc(F)cc2F)cc2cnc(NC3CCOCC3)nc21` [RO3308757-001], the figures for the potency estimated from few doses in the experiment on PAK4, in the experiment on PRKAA1 and with PRKAA2 (setting [1]) were 1650 nM, 706 nM and 1190 nM, respectively.

Regarding `Nc1ncc(-c2cn[nH]c2)c2scc(-c3ccc4c(c3)CCN4C(=O)Cc3ccccc3)c12` [GSK2593067A], the potency estimated from few doses in the experiment with MAP4K2 (compound concentrations: 100 nM and 1000 nM (sheet 'Samples'), CATDS: 0.15564611372576101) is 200 nM; in the experiment on STK4 (CATDS: 7.8104026917421798E-2), 768 nM. With `COc1ccc(COc2ccc(Cc3cnc(N)nc3N)cc2OC)cc1` [GW632580X], in the experiment on NNT (setting [1]), the potency estimated from few doses was 1910 nM. `Cn1cc(C2=C(c3cn(CCCCCO)c4ccccc34)C(=O)NC2=O)c2ccccc21` [RO0318053-000]: in the experiment with PRKAA2 (compound concentrations: 100 nM and 1000 nM (sheet 'Samples'), CATDS: 8.4372577909481605E-2), the potency estimated from few doses is 1450 nM. On to `Clc1ccc(-c2nn3ncccc3c2-c2ccnc(Nc3ccccc3)n2)cc1` [GW829055X], for which the potency estimated from few doses in the experiment with NNT (compound concentrations: 100 nM and 1000 nM (sheet 'Samples'), CATDS: 0.15486403103885801) was 130 nM; in the experiment with PRKAG2 (compound concentrations: 100 nM and 1000 nM (sheet 'Samples'), CATDS: 5.2406473036639797E-2), 681 nM; in the experiment on VDAC3 (compound concentrations: 100 nM and 1000 nM (sheet 'Samples'), CATDS: 4.3121960870331599E-2), 997 nM. For `COc1cc2ncn(-c3cc(OCc4sccc4Cl)c(C(N)=O)s3)c2cc1OC` [GSK448459A], the potency estimated from few doses in the experiment with MAP4K2 (setting [1]) was 827 nM; in the experiment on SLK, 434 nM. On to `COc1ccc(C2=C(Nc3cccc(O)c3)C(=O)NC2=O)cc1` [SB-390766], for which the potency estimated from few doses with PIK3CA (setting [1]) is 115 nM. With `COc1ccc(-c2nn3ncccc3c2-c2ccnc(Nc3ccc4c(c3)OCCO4)n2)cc1` [GW827106X], in the experiment with PIK3CA (compound concentrations: 100 nM and 1000 nM (sheet 'Samples'), CATDS: 0.187165726463497), the potency estimated from few doses is 172 nM.

Regarding `Cc1ccc(NC(=O)c2ccc(Cl)cc2)cc1-c1ccc(C(=O)Nc2ccncc2)cc1` [GSK1398467A], the potency estimated from few doses with NNT (compound concentrations: 100 nM and 1000 nM (sheet 'Samples'), CATDS: 0.228122835279086) was 956 nM. With `COc1cc(F)c(F)c(F)c1C(=O)c1cnc(NC2CCN(S(C)(=O)=O)CC2)nc1N` [RO4600703-000], the potency estimated from few doses in the experiment on SLK is 471 nM. As to `COc1cc2ncn(-c3cc(O[C@H](C)c4ccccc4Cl)c(C(N)=O)s3)c2cc1OC` [GSK237701A], the potency estimated from few doses with PRKAG2 (setting [1]) was 1520 nM; with SLK it was 782 nM. `NC(=O)c1cccnc1COc1cc(-c2ccc(N3CCOCC3)nc2)cc2ncccc12` [BI01125081]: the figures for the potency estimated from few doses in the experiment with DCTPP1 and in the experiment on MAP3K11 (setting [1]) were 1970 nM and 1890 nM, respectively. In the case of `COc1ccc(C2=C(c3cn(C)c4ccccc34)C(=O)NC2=O)cc1OC` [RO3206363-000], the potency estimated from few doses in the experiment with STK26 (compound concentrations: 100 nM and 1000 nM (sheet 'Samples'), CATDS: 3.3943818014748203E-2) is 1450 nM; in the experiment with STK4 (CATDS: 7.8788816860825395E-2) it was 166 nM; with STRADA (compound concentrations: 100 nM and 1000 nM (sheet 'Samples'), CATDS: 3.11031335260477E-2) it was 2050 nM. Consider `Fc1ccc(-c2ncn(C3CCNCC3)c2-c2ccnc(Oc3ccc4c(c3)OCO4)n2)cc1` [SB-250715], for which, in the experiment on VDAC3 (setting [1]), the potency estimated from few doses was 834 nM.

As for `Fc1cccc(COc2ccc(Nc3ncncc3C#Cc3ccccc3)cc2Cl)c1` [GW651576X], the potency estimated from few doses in the experiment with NNT (compound concentrations: 100 nM and 1000 nM (sheet 'Samples'), CATDS: 5.0215020986353498E-2) was 1770 nM; in the experiment with PRKAG2 (compound concentrations: 100 nM and 1000 nM (sheet 'Samples'), CATDS: 5.1701945188740897E-2), 1670 nM; in the experiment with STK26 (compound concentrations: 100 nM and 1000 nM (sheet 'Samples'), CATDS: 5.7539827795964102E-2) it was 1350 nM. `Nc1c(C(=O)c2ccccc2)cnn1-c1ccc(F)cc1` [RO1151246-000]: the potency estimated from few doses was 1920 nM in the experiment on MAP3K11 (setting [1]); 1290 nM in the experiment with MARK4; 1660 nM with PIK3C2A (setting [1]); 1780 nM in the experiment on PRKAA2 (setting [1]); 1890 nM in the experiment with STK26 (setting [1]); 1830 nM in the experiment with STRADA (setting [1]).
